From ChEMBL document CHEMBL3433997, “St. Jude Leishmania screening dataset” (2016)
Several values for one entry are separate records, joined by “and”; a condition that tells them apart may be missing. Equal entries are not always repeated.

Assays:
Format in all cases: functional
[1] = target: Solute carrier family 2, facilitated glucose transporter member 1 (Homo sapiens) (UniProt P11166); assay: ST_JUDE_LEISH: Cytotoxicity at 2uM final concentration against transgenic Leishmania Mexicana promastigotes LmGLUT1 that are glucose transport deficient and complemented with the human glucose transporter GLUT1. Activity is measured by DNA content using SYBR green in vitro
[2] = target: Hexose transporter 1 (Plasmodium falciparum) (UniProt O97467); assay: ST_JUDE_LEISH: Cytotoxicity at 2uM final concentration against transgenic Leishmania Mexicana promastigotes LmPfHT that are glucose transport deficient and complemented with the Plasmodium falciparum hexose transporter. Activity is measured by DNA content using SYBR green in vitro
[3] = target: Glucose transporter (Leishmania mexicana) (UniProt O61059); assay: ST_JUDE_LEISH: Cytotoxicity at 2uM final concentration against transgenic Leishmania Mexicana promastigotes LmGT2 that are glucose transport deficient and complemented with the L. Mexicana glucose transporter 2. Activity is measured by DNA content using SYBR green in vitro

Chain of Solute carrier family 2, facilitated glucose transporter member 1 (Homo sapiens) (P11166 whole entry): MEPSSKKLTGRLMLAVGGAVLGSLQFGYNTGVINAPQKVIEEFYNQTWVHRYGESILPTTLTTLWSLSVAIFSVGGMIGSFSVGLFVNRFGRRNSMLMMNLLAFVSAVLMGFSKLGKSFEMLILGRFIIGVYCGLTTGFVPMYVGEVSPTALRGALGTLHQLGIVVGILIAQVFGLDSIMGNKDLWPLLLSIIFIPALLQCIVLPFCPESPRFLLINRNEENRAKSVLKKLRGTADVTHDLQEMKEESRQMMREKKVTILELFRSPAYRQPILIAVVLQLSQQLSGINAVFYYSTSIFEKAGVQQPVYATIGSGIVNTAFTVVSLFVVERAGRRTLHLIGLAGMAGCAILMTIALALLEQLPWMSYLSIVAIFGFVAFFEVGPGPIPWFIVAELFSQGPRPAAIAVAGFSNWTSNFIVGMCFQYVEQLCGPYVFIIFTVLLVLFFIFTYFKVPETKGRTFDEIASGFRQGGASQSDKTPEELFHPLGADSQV

Compound `O=C(NCCC1CCN(CCc2c[nH]c3ccccc23)CC1)Nc1ccc(Cl)c(Cl)c1` has an inhibition [1] of 3.67%, an inhibition [2] of 2.49% and an inhibition [3] of 3%.
In the case of `Cc1ccccc1C1=CCN(CCCN2c3ccccc3Sc3ccc(Cl)cc32)CC1`, the inhibition [1] is reported as 6.62%, the inhibition [2] is reported as 5.58% and the inhibition [3] is reported as 1.49%.
Work on `COc1ccc(CC(C)NCC(O)c2cccc(Cl)c2F)cc1` (configuration not stated) yielded an inhibition [1] of 1.96%, an inhibition [2] of -0.19% and an inhibition [3] of 0.32%.
In the case of `COc1cccc(C(=O)C2CC2CN2CC=C(c3c(C)[nH]c4ccccc34)CC2)c1` (configuration not stated), the inhibition [1] is reported as 1.94%, the inhibition [2] is reported as -3.97% and the inhibition [3] is reported as 4.19%.
`CC[C@H]1CN2CC[C@@H]1C[C@H]2[C@H](O)c1cc(-c2cc(Cl)cc(Cl)c2)nc2ccc(OC)cc12` showed an inhibition [1] of 2.83%, an inhibition [2] of 2.24% and an inhibition [3] of 1%.
For `CC(=O)C1(c2ccccc2)CCN(CCC2(c3ccc(Cl)c(Cl)c3)CN(C(=O)C3CCCC3)CCO2)CC1` (configuration not stated), the inhibition [1] was 4.09%, the inhibition [2] was 3.1% and the inhibition [3] was 0.75%.
`Cc1ccc2c(C3=CCN(CCCCC4(C)C(=O)Nc5c(F)cccc54)CC3)c(C)[nH]c2c1` (configuration not stated) showed an inhibition [1] of 2.71%, an inhibition [2] of 1.48% and an inhibition [3] of 1.63%.
With `COc1ccc(NC(=S)NC(NC(=O)CF)C(Cl)(Cl)Cl)cc1[N+](=O)[O-]` (configuration not stated) the inhibition [1] was 3.05%, the inhibition [2] was -3.38% and the inhibition [3] was -1.65%.
`CC[C@H]1CN2CCc3cc(OC)c(OC)cc3[C@@H]2C[C@@H]1C[C@H]1NCCc2c1cc(OC)c(O)c2I` was tested, and the inhibition [1] was 93.9%, the inhibition [2] was 96.6% and the inhibition [3] was 90%.
For `NC1=NC2(CCCC2)N(c2ccc(Cl)cc2)C(N)=N1`, the inhibition [1] was 3.05%, the inhibition [2] was 4.23% and the inhibition [3] was 3.83%.
`C=C[C@H]1CN2CC[C@H]1C[C@H]2[C@H](O)c1cc(/C=C/c2ccc(F)cc2)nc2ccc(OC)cc12` showed an inhibition [1] of 2.95%, an inhibition [2] of 0.72% and an inhibition [3] of 2.4%.
`CC(Cc1ccc(-c2nc3ccccc3[nH]2)cc1)NCC(O)c1cccc(C(F)(F)F)c1` (configuration not stated) was tested, and the inhibition [1] was 1.35%, the inhibition [2] was -1.73% and the inhibition [3] was -0.37%.
`O=C(/C=C/c1ccc(Cl)c(Cl)c1)Nc1cccc(CN2CCC(c3c[nH]c4ccc(O)cc34)CC2)c1` showed an inhibition [1] of 0.9%, an inhibition [2] of 1.55% and an inhibition [3] of -0.7%.
Compound `COC(C(=O)OCCC1CCCN1C)(c1ccccc1)C1CCCCC1` (configuration not stated) has an inhibition [1] of 11.6%, an inhibition [2] of 10.5% and an inhibition [3] of 10.5%.
`O=C(COc1ccc(Cl)cc1)N1CCC(CN2CCC(c3c[nH]c4ccccc34)CC2)CC1` was tested, and the inhibition [1] was -2.1%, the inhibition [2] was -1.7% and the inhibition [3] was -4.27%.
In the case of `Cc1nc(N)nc(N)c1-c1cccc(Cl)c1`, the inhibition [1] is reported as 3.73%, the inhibition [2] is reported as 4.7% and the inhibition [3] is reported as 1.38%.
`O=C1Nc2cccc3c2C1(CCCCN1CC=C(c2c[nH]c4ncccc24)CC1)CCC3` (configuration not stated) showed an inhibition [1] of 5.83%, an inhibition [2] of 4.08% and an inhibition [3] of 3.96%.
`C=CC12CCN(CC1)C(C(O)c1ccnc3ccc(OC)cc13)C2` (configuration not stated) gave an inhibition [1] of 0.26%, an inhibition [2] of 0.03% and an inhibition [3] of -0.85%.
For `NC(=O)c1ccc2[nH]cc(C3CCN(CC4CCC(NC(=O)/C=C/c5ccc(Cl)c(Cl)c5)CC4)CC3)c2c1` (configuration not stated), the inhibition [1] was -3.07% and 2.76%, the inhibition [2] was -1.26% and 2.22% and the inhibition [3] was 0.5% and 1.58%.
